# Source: PubChem (National Center for Advancing Translational Sciences (NCATS))
# CBFb RUNX1 block = CBF-beta/RUNX1 interaction disruption; Potency, µM (series often up to 59.8 µM), most hits filed as inhibitors; AlphaScreen CBFb-His/RUNX1-biotin binding, biochemical; 230,000 tested, under 10 active; Q01196+Q13951
# Target sequence (Q01196 whole entry, looked up): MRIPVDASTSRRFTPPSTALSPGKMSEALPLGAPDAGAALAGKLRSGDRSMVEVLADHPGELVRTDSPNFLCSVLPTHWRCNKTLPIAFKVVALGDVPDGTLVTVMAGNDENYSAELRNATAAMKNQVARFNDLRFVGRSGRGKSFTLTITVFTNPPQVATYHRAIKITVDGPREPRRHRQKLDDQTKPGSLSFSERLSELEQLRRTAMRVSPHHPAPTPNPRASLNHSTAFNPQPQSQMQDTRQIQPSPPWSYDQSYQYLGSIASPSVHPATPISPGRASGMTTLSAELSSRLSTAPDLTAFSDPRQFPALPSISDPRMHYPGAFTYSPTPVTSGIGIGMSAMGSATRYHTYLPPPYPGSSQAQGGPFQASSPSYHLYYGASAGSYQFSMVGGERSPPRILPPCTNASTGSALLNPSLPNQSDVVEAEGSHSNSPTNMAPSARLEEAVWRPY
# Target sequence (Q13951 whole entry, looked up): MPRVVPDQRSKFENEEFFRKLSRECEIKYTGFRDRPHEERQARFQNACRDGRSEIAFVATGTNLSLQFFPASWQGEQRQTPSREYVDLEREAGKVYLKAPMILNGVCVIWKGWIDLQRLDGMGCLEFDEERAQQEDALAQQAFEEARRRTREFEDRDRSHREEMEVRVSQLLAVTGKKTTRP
#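 CBFb-His/RUNX1-biotin, 30 nM each, preincubated 20 min RT; compound 15 min RT; Ni + streptavidin beads 50 ng each, 90 min RT; AlphaScreen read.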
# HTT cytoprotect = cytoprotection in Huntington HTT-Q103 PC12 cell model; AID 1471; PC12 HTT-Q103 induced, cytoprotection, ATP luminescence, 40 h; 230,000 compounds, 0.14% hits; Potency, µM (doses to about 56.4 µM), most hits filed as activators; also: nearly all actives have a fitted effect of over 45% in size
#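 Huntington model: PC12 line, ecdysone-inducible HTTQ103 exon1–GFP, tebufenozide 100 nM. Test articles in a dose series. Endpoint luminescence from cellular ATP.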
# HPGD block = HPGD (human) dehydrogenase inhibition. purified HPGD, NADH fluorescence kinetic, PGE2 substrate. 150,000 compounds, 4.3% hits. Potency, µM, most hits filed as inhibitors. AID 894. P15428; active = well fitted inhibition curve with a large enough effect, not every such curve was filed as active; inconclusive = small, poorly fitted or top-dose-only effect, or another doubt; inactive = no such curve, though single readings can be large or run the other way
#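 20 nM HPGD preincubated 15 min at room temperature with compound in 50 mM Tris-HCl pH 8, 0.01% Tween 20. Started with 1 mM NAD+ and 30 uM prostaglandin E2; NADH fluorescence (360/450 nm) read 5 times over 30-s intervals, last minus first.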
# PNC assembly inh = perinucleolar compartment assembly inhibition | PC3M PTB-GFP, PNC prevalence imaging, 16 h; active compounds read low | activity change (PNC), negative = inhibition, % at 10 µM | 140,000 compounds, 3.1% hits | AID 2417;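 active = readout at or below -70, meaning at least 70% loss of cells showing the perinucleolar compartment, a nuclear body marking cancer cells; inconclusive = readout between -30 and a set limit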
#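 Read-out is percentage of cells bearing a perinucleolar compartment, from automated 20x imaging of fixed, Hoechst-stained PC3M PTB-GFP cells. Cells were seeded 4 h, then exposed 16 h to compound (23 nl of library stock) in duplicate plates.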
# ALDH1A1 block = inhibitors of human aldehyde dehydrogenase 1A1. P00352. Potency, µM (doses to about 75.3 µM), usual class: inhibitors. Purified ALDH1A1, NADH fluorescence, propionaldehyde substrate. 220,000 compounds, 7.3% hits; active = well fitted inhibition curve with a large enough effect, not every such curve was filed as active; inconclusive = small, poorly fitted or top-dose-only effect, or another doubt; inactive = no such curve, though single readings can be large or run the other way
# HTT aggregate = inhibitors of mutant huntingtin aggregate formation in PC12 cells | PC12 HttQ103-GFP aggregates, Acumen cytometry, 40 h | Potency, µM (series often up to 46.1 µM), most hits filed as inhibitors | 220,000 compounds, 1.1% hits; also: nearly all actives have a fitted effect of over 60% in size
#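 Compounds (qHTS titration) were added to PC12 cells expressing an ecdysone-driven HTT exon 1 Q103–GFP fusion after induction with 100 nM tebufenozide. Aggregate formation was measured as GFP objects in cell lysates.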
# A number is an active result; – = inactive; ? = inconclusive; · = no result given; [ ] = remark or other dose. A selection: hits, their analogues and other compounds. The true share with any hit is near 11%. Unless noted, calls follow the shape of the dose curve; as a rule, active = well fitted curve in the direction sought with a large enough effect; inconclusive = small, poorly fitted or top-dose-only effect, or another doubt; inactive = no such curve, though single readings can be large; an effect the other way counts as inactive or inconclusive.
SMILES,CBFb RUNX1 block,HTT cytoprotect,HPGD block,PNC assembly inh,ALDH1A1 block,HTT aggregate
C=CCn1c2ccccc2c2nnc(SCCCn3c(=O)[nH]c4ccccc43)nc21,–,–[10 µM],14.1µM,–,–,?
COc1cccc([C@@H]2Oc3ccc(Br)cc3C(=O)[C@H]2OC(=O)N[C@H]2CCCc3ccccc32)c1,–,–,–,·,?,·
Fc1cccc(-c2csc(-c3ccno3)n2)c1,–,–[10 µM],·,·,22µM,–[9.22 µM]
Oc1ccc(-c2cn3c(n2)SCC3)cc1,–,–[10 µM],–,–,–,–
O=C(O)C1CCCN(S(=O)(=O)c2ccc(Br)s2)C1 (configuration not stated),–,–,·,·,–,–
CC1COC(=O)O1 (configuration not stated),–,·,·,·,·,·
CN(C)c1ncc2nc(-c3cn(C)c4ccccc34)c(=O)n(C[C@H]3CCCO3)c2n1,·,–,·,·,–,·
C=C1CCC[C@]2(C)C[C@H]3OC(=O)[C@H](CNCCc4ccccc4OC)C3CC12 (some centres not stated),–,–,–,·,8.9µM,·
O=C(c1ccc([N+](=O)[O-])cc1)N1CCN(Cc2ccccc2[N+](=O)[O-])CC1,–,–[10 µM],·,·,10µM,–[9.22 µM]
COc1cc(O)c(C(CC(=O)N2CCN(c3ccccc3)CC2)c2ccc(N(C)C)cc2)c(OC)c1 (configuration not stated),?,–[10 µM],·,·,·,–[9.22 µM]
CCc1nc(Cl)c(C#N)c2c1CCCC2,–,–[10 µM],–,–,–,11.2µM
O=C(/C=C/Nc1ccc(F)cc1Br)c1ccccc1,–,–[10 µM],–,?,–,–
Cc1c(Cl)cccc1NC(=S)NCCC(C)C,–,–[10 µM],–,?,–,–
CCCCCCC(=O)N/N=C1\CCCc2ccccc21,–,–[10 µM],–,?,–,–
CC(Sc1ccc(S(=O)(=O)N2CCOCC2)cc1[N+](=O)[O-])C(=O)O (configuration not stated),–,·,–,–,?,–
COC(=O)c1cc(=O)n(Cc2cccs2)c(=NCc2cccs2)s1,–,–,–,–,0.32µM,–
Fc1ccccc1CSc1ccc(-c2ccco2)nn1,–,–,·,·,28.2µM,–
CCCCC(=O)Nc1ccc(C(=O)NNC(=S)NC(=O)c2cccs2)cc1,?,–[10 µM],·,?,25µM,–
c1ccc(-c2nn3c(-c4ccncc4)nnc3s2)nc1,·,–[0.074 µM],·,·,·,·
Cn1c(=O)c(-c2cc(F)cc(F)c2)nc2cnc(Oc3cccc(Cl)c3)nc21,·,–,–,·,?,·
CC(=O)NC1[C@H](O)C[C@@](O)(C(=O)O)O[C@H]1[C@H](O)[C@H](O)CO (some centres not stated),·,?,·,·,·,–
O=C(CSc1nc2cc(Cl)ccc2o1)N1CCOCC1,–,–[10 µM],–,?,–,–
CO/N=C1/c2cc(OC)ccc2O[C@@H](c2cccc(OC)c2)[C@H]1O,–[13.1 µM],–[10 µM],·,·,?,·
COC(=O)c1cc(CC(=O)c2ccc(O)cc2O)c(C)o1,–,–,16µM,–,–,–
COc1ccc(CCNS(=O)(=O)c2cccc(F)c2)cc1OC,–,–,–,–,–,–
SMILES,CBFb RUNX1 block,HTT cytoprotect,HPGD block,PNC assembly inh,ALDH1A1 block,HTT aggregate
COc1ccccc1/C=N/NC(=O)c1ccc(NC(=O)c2cccc([N+](=O)[O-])c2)cc1,–,–,·,·,7.94µM,?
FC(F)(F)c1nnc2c(Sc3ccccn3)nc3ccccc3n12,–,11µM,–,?,?,·
O=C(NCc1ccco1)c1nn2c(C(F)(F)F)cc(-c3cccs3)nc2c1Br,–,–,–,–,22µM,–
CN1CCN(c2ncc3nc(-c4cccs4)c(=O)n(CCC#N)c3n2)CC1,·,–,·,·,?,·
O=C(O)C1CC(=O)N(c2ccc(OCc3ccccc3)cc2)C1 (configuration not stated),–,–,–,?,–,–
N#C/C(=C\c1ccco1)Sc1nc2ccccc2s1,–,–,10µM,–,12.6µM,–
Oc1ccccc1-c1cc(-c2ccccc2)no1,–,–,1.6µM,?,–,–
COc1ccc([N+](=O)[O-])cc1N(CC(=O)Nc1ccccc1C(=O)NC(C)C)S(C)(=O)=O,–,–,·,·,–,–[9.22 µM]
Cc1cc(C)c(C)c(S(=O)(=O)NCc2ccc(C(=O)N3CCCC3)cc2)c1C,–,–,·,·,?,–
COc1ccc(Nc2nc(C)cc(C)c2C(N)=O)cc1,–,–,–,–,–,–
O=C(c1ccc(Cl)c([N+](=O)[O-])c1)N1CCN(c2ccccn2)CC1,–,–[0.074 µM],–,–,10µM,–
COc1cccc(-c2nccc(NCc3ccc(OC)cc3OC)n2)c1,·,–,·,·,–,·
Cc1nnc(SCC2=C(C(=O)O)N3C(=O)C(NC(=O)Cn4cnnn4)[C@@H]3SC2)s1 (some centres not stated),–,·,–,·,–,·
O=C(CSc1nc2ccccc2s1)c1sc2sc3ccccc3[n+]2c1O,·,–[10 µM],?,·,–[13.5 µM],·
FC(F)Oc1ccc(NC(=S)NNc2ccnc3cc(Cl)ccc23)cc1,–,–[10 µM],·,·,8.9µM,–
O=S(=O)(NCc1ccco1)c1ccc(S(=O)(=O)N2CCCC2)cc1,–,–[10 µM],·,·,8.9µM,–[9.22 µM]
CCOc1ccc(/C=C2\SC(=S)N(CCC(=O)O)C2=O)cc1,–,–[10 µM],·,·,·,–[9.22 µM]
N[C@@](C(=O)O)(c1ccc(P(=O)(O)O)cc1)C1CC1,–,–,–,·,–,·
CN1C(=O)CC(N2CCC(c3nc4ccccc4[nH]3)CC2)C1=O (configuration not stated),–,–,–,–,–,–
COc1ccccc1/C=C/C=C1\Oc2c(ccc(O)c2CN2CCN(CCO)CC2)C1=O,–,·,15.8µM,–,?,–
Cc1nc2c(Br)cc(Br)cc2cc1O,–,–,?,–,–,11µM
Cc1ccc(C)c(S(=O)(=O)NCc2ccc(C(=O)N3CCCCCC3)cc2)c1,–,·,7.1µM,?,–,–
COc1ccc(C(=O)c2cc([N+](=O)[O-])ccc2N2CCOCC2)cc1,–,–[0.074 µM],–,-84,–,?
COc1cc(/C=N/NC(=O)c2ccc(COc3cc(C)ccc3C(C)C)cc2)cc(OC)c1O,–,–[0.074 µM],–,–,–,–
O=C(O[C@@H]1OC2COC(=O)c3cc(O)c(O)c(O)c3-c3c(cc(O)c(O)c3O)C(=O)O[C@@H]([C@H]1O)[C@@H]2O)c1cc(O)c(O)c(O)c1,·,·,1.8µM,–,–,–
SMILES,CBFb RUNX1 block,HTT cytoprotect,HPGD block,PNC assembly inh,ALDH1A1 block,HTT aggregate
CC(=O)O[C@@H]1CC[C@]2(C)[C@H]3CC[C@]4(C)[C@H](C[C@H]5CCCC[C@@]54C(C)=O)[C@@H]3CC(=O)[C@@]2(O)C1,·,–,·,·,·,·
COC(=O)c1ccc(C(NC(=O)c2ccco2)[C@]2(C)C[C@H]2C2CCCCC2)cc1 (some centres not stated),–,–,–,·,3.5µM,·
CCc1c(C)nc(SCC(=O)Nc2ccc3c(c2)OCCO3)[nH]c1=O,–,–[10 µM],·,·,11µM,–[9.22 µM]
CCOC(=O)c1sc(NC(=O)CCN2C(=O)c3ccccc3C2=O)c(C(=O)OCC)c1C,–,–[10 µM],–,–,?,–
COc1ccc(NC(=O)CN2CCN(S(=O)(=O)c3ccc(Cl)cc3)CC2)cc1,–,–[0.074 µM],–,–,19µM,–
O=C(Cc1cccc2ccccc12)Nc1ccc(OC(F)F)c(Cl)c1,–,–[0.074 µM],–,–,?,–
Cc1ccc(NC(=S)NCCc2ccc(S(N)(=O)=O)cc2)cc1C,–,–[10 µM],·,-108.6,?,?
